We go through 40 compounds from ChEMBL document CHEMBL3433997, “St. Jude Leishmania screening dataset” (2016).

Molecules are shown by their SMILES.

For this assay, the target named is Glucose transporter (Leishmania mexicana) (UniProt O61059). As to the kind of experiment: ST_JUDE_LEISH: Cytotoxicity at 2uM final concentration against transgenic Leishmania Mexicana promastigotes LmGT2 that are glucose transport deficient and complemented with the L. Mexicana glucose transporter 2. Activity is measured by DNA content using SYBR green in vitro. The assay is classed as functional.
On to `N#Cc1ccc(-c2ccc(C(=O)NCCCCN3CCC(c4cn(CCO)c5ccccc45)CC3)cc2)cc1`, for which the inhibition came out at 0.2%.
As for `CN1CCN(CC2(Nc3nccc(NCc4ccc(Cl)cc4Cl)n3)CCCCC2)CC1`, the figure is 6.18%; as for `COc1cc2c(c(Cl)c1OC)CCN(C(=O)C(F)(F)F)CC2c1ccccc1` (stereo not given), 4.64%; as for `OC(CNC1CCCCC1)Cn1c2ccccc2c2ccccc21` (stereo not given), 3.35%.
With `COCCOC(=O)C(=O)c1c(-c2ccccc2)c(-c2ccc(OC)c(OC)c2)c2c3cc(OC)c(OC)cc3ccn12`, the inhibition amounted to 1.72%.
As for `COc1ccc2nccc([C@@H](O)CN3CCC(NCc4ccc5c(n4)NCCC5)CC3)c2c1`, the inhibition was determined as 6.5%.
As for `CC(C)(C)[C@@H](Nc1ccc(C#N)c2ccccc12)C(=O)NC1(Cc2ccc(O)c(Br)c2)CCCC1`, the figure is -0.09%; as for `CCOC(=O)/C(=N\OC(C(=O)OC(C)(C)C)c1ccccc1)c1csc(NC(c2ccccc2)(c2ccccc2)c2ccccc2)n1` (stereo not given), 0.99%.
For `Cc1cc(SC(C)(C)C)cc2c(Cl)c(C(N)=O)cnc12` the value was 85.8%; for `COc1cc(NC(=O)CCCN2CCN(c3cccc(Cl)c3Cl)CC2)ccc1N1CCN(C(C)C)CC1`, -0.51%; for `O=C(NCc1cc2c(cc1Cl)OCO2)c1ccc(CNC2CCN(Cc3ccccc3)CC2)cc1`, 0.48%.
As for `Cc1nc(O)c2c(ccc3ccc(CNc4ccc(C(=O)N[C@@H](CCC(=O)O)C(=O)O)c(F)c4)cc32)n1`, the figure is -0.16%.
Take `CN(C)CCC1CCCc2ccc(NC(=O)Nc3cccc(Cl)c3Cl)cc21` (stereo not given): the inhibition was determined as 1.03%.
Take `Cc1cc(NC2CCCC2)nc(Nc2ccccc2)n1`: the inhibition came out at 6.13%.
For `CN1CCCc2ccc(NC(=O)c3cnc(-c4ccccc4)cn3)cc21` the value was -0.23%.
`O=C(NCCNc1noc(-c2sccc2Br)n1)c1ccc(Cl)cc1`: the inhibition was -0.91%.
As for `CC(CCc1ccccc1)NCC(O)c1ccc2c(c1)S(=O)(=O)c1ccccc1N2` (stereo not given), the figure is 2.14%; as for `CCOc1ccc(-c2cc3nc(C4CCNCC4)c(C(=O)Nc4ccc(C)cc4Cl)cn3n2)cc1`, 1.29%; as for `CC(C)C[C@H](NC(=O)c1cccc(F)c1)C(=O)N[C@H](/C=N/NC(=O)c1ccccc1)CCc1ccccc1`, 0.18%.
For `Cc1cc(Nc2c(C(N)=O)cnc3cc(-c4ccoc4)ccc23)ccc1N1CCN(C)CC1` the value was -0.69%; for `COc1cc(C(=O)Nc2cccc(-c3nc4ccccc4[nH]3)c2)cc(OC)c1OC`, -3.56%; for `O=C(NC1CC1)c1ccc(N2CCC(Cc3ccccc3)CC2)nc1`, -1.16%.
As for `N=C(N)Nc1nc(-c2cccc(NC(=O)C(F)(F)F)c2)cs1`, the figure is 3.35%.
Regarding `O=C(/C=C/c1ccc(Cl)c(Cl)c1)NCCCCCN1CC[C@H](NC(=O)c2sc3ccccc3c2Cl)C1`, the inhibition is -1.69%.
`Cc1ccccc1CNc1noc(-c2c(F)cccc2Cl)n1`: the inhibition is 5.34%.
For the compound `CC(=O)Nc1ccc(CN2CCc3ccc(NS(=O)(=O)c4ccc(-c5cccc(C(F)(F)F)c5)cc4)cc3CC2)s1`, the inhibition was 3.46%.
Consider `Cc1cc(N[C@@H](CC(C)C)C(=O)NCc2cccc(F)c2)nc(NCCc2ccc(F)cc2)n1`, for which the inhibition was determined as 4.36%.
`CCOc1ccc(C(=O)Nc2cc(Br)c3c(c2)CNCC3)cc1Br`: the inhibition worked out at 6.15%.
As for `CCCCOc1c(CNCCCCCCNCc2ccc3ccccc3c2OCCCC)ccc2ccccc12`, the figure is 85.2%.
As for `O=C(Nc1cccc(-c2cccc(-c3nc4cc(C(F)(F)F)ccc4[nH]3)c2)c1)c1ccncc1`, the figure is 2.56%; as for `COc1ccc(-c2ccc3c(-c4cccc(S(C)(=O)=O)c4)cnc(N)c3c2)cc1`, 0.45%; as for `Cc1csc(-c2ncc(OC[C@@H](N)Cc3ccccc3)cc2-c2ccc3[nH]nc(C)c3c2)c1`, -0.58%.
As for `Clc1ccc(OCc2ccccc2)c(-c2nc(-c3nc4ccc(Cl)cc4[nH]3)cs2)c1`, the figure is 3.09%; as for `COc1ccc(CCON2C(=N)N=C(N)NC2(C)C)cc1OC`, 3.2%.
On to `c1cc2[nH]c(CCc3nc4cc(C5=NC6CCCCC6N5)ccc4[nH]3)nc2cc1C1=NC2CCCCC2N1` (stereo not given), for which the inhibition was 6.48%.
Consider `O=C(/C=C/c1ccc(Cl)c(Cl)c1)NCCCCCN1CCC(NC(=O)NC2CCCCCC2)CC1`, for which the inhibition is 0%.
For `Cc1cccc2nc(-c3ccc(-c4ccc(CNCCNC(=O)c5ccnn5C)cc4)s3)[nH]c12` the value was 8.36%; for `C=CCN1C(=O)c2[nH]nc(-c3cc(C)c(C)cc3O)c2C1c1cccc(Br)c1` (stereo not given), 1.27%; for `COc1ccc(CNCc2cccc(-c3cccc(-c4nc5cccc(C)c5[nH]4)c3)c2)cc1`, 7.72%.
For `COc1cc2nc(N3CCC(CNC(=O)c4ccc(-c5ccc(C(F)(F)F)cc5)cc4)CC3)nc(N)c2cc1OC` the value was -0.23%.

Usually inhibition stands for the drop in the measured response relative to a control, in per cent.
